# Measurements: the supplement of paper PMC8728848
# About 410 targets per protein were measured; listed, in parts, are those with the strongest signals and a random draw of the rest.
# B1: PEB3 (Campylobacter jejuni), Q0PBL7 (protein)
# chain: MKKIITLFGACALAFSMANADVNLYGPGGPHTALKDIANKYSEKTGVKVNVNFGPQATWFEKAKKDADILFGASDQSALAIASDFGKDFNVSKIKPLYFREAIILTQKGNPLKIKGLKDLANKKVRIVVPEGAGKSNTSGTGVWEDMIGRTQDIKTIQNFRNNIVAFVPNSGSARKLFAQDQADAWITWIDWSKSNPDIGTAVAIEKDLVVYRTFNVIAKEGASKETQDFIAYLSSKEAKEIFKKYGWRE
# How the values were obtained:
# Assay in all cases: glycan array binding signal (z-score within array); higher = stronger binding
# Settings in all cases: glycan notation: IUPAC condensed, linker removed
# [1] = target: Fuc(a1-2)Gal(b1-3)GalNAc(b1-4)[Neu5Ac(a2-3)]Gal(b1-4)Glc
# Summary of the method: (§1)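 The binding signal is a Z-score computed within each array. Data were drawn from 3228 arrays in the Consortium for Functional Glycomics database, restricted to those with a known protein sequence. Scores were averaged over arrays of the same protein sequence at different concentrations or buffers, and over linkers, and negative values can be taken as non-binding.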
# [2] = target: Fuc(a1-2)Gal(b1-3)[Fuc(a1-4)]GlcNAc
# Summary of the method: as §1
# [3] = target: Fuc(a1-2)Gal(b1-4)[Fuc(a1-3)]GlcNAc(b1-2)Man(a1-3)[Fuc(a1-2)Gal(b1-4)[Fuc(a1-3)]GlcNAc(b1-2)Man(a1-6)]Man(b1-4)GlcNAc(b1-4)GlcNAc
# Summary of the method: as §1
# [4] = target: Fuc(a1-2)[Gal(a1-3)]Gal(b1-4)Glc
# Summary of the method: as §1
# [5] = target: Fuc(a1-2)[Gal(a1-3)]Gal(b1-4)GlcNAc
# Summary of the method: as §1
# [6] = target: Fuc(a1-3)[Gal(b1-4)]GlcNAc(b1-4)Gal(b1-4)[Fuc(a1-3)]GlcNAc(b1-4)Gal(b1-4)[Fuc(a1-3)]GlcNAc
# Summary of the method: as §1
# [7] = target: Fuc(a1-3)[Gal3S(b1-4)]GlcNAc6S
# Summary of the method: as §1
# Fuc(a1-4)GlcNAc = target: Fuc(a1-4)GlcNAc
# Summary of the method: as §1
# Gal(a1-3)Gal = target: Gal(a1-3)Gal
# Summary of the method: as §1
# [8] = target: Gal(a1-3)Gal(b1-3)[Fuc(a1-4)]GlcNAc(b1-2)Man(a1-3)[Gal(a1-3)Gal(b1-3)[Fuc(a1-4)]GlcNAc(b1-2)Man(a1-6)]Man(b1-4)GlcNAc(b1-4)GlcNAc
# Summary of the method: as §1
# [9] = target: Gal(a1-3)Gal(b1-4)GlcNAc(b1-3)GalNAc
# Summary of the method: as §1
# [10] = target: Gal(b1-3)GlcNAc(b1-3)Gal(b1-4)GlcNAc(b1-6)[Gal(b1-3)GlcNAc(b1-3)]Gal(b1-4)Glc
# Summary of the method: as §1
# [11] = target: Gal(b1-3)[Fuc(a1-4)]GlcNAc(b1-3)Gal(b1-4)[Fuc(a1-3)]GlcNAc
# Summary of the method: as §1
# [12] = target: Gal(b1-3)[Neu5Ac(a2-6)]GalNAc
# Summary of the method: as §1
# [13] = target: Gal(b1-4)GlcNAc(b1-3)[Gal(b1-4)GlcNAc(b1-6)]Gal(b1-4)GlcNAc
# Summary of the method: as §1
# [14] = target: Gal(b1-4)GlcNAc(b1-6)[Gal(b1-3)]GalNAc
# Summary of the method: as §1
# [15] = target: GalNAc(b1-4)GlcNAc(b1-2)Man(a1-3)[GalNAc(b1-4)GlcNAc(b1-2)Man(a1-6)]Man(b1-4)GlcNAc(b1-4)GlcNAc
# Summary of the method: as §1
# [16] = target: GlcNAc(a1-4)Gal(b1-4)GlcNAc(b1-3)Gal(b1-4)[Fuc(a1-3)]GlcNAc(b1-3)Gal(b1-4)[Fuc(a1-3)]GlcNAc
# Summary of the method: as §1
# [17] = target: GlcNAc(b1-2)Gal(b1-3)GalNAc
# Summary of the method: as §1
# [18] = target: GlcNAc(b1-3)Gal(b1-3)GalNAc
# Summary of the method: as §1
# GlcNAc(b1-3)GalNAc = target: GlcNAc(b1-3)GalNAc
# Summary of the method: as §1
# [19] = target: Man(a1-2)Man(a1-3)[Man(a1-6)]Man(a1-6)[Man(a1-2)Man(a1-3)]Man(b1-4)GlcNAc(b1-4)GlcNAc
# Summary of the method: as §1
# [20] = target: Man(a1-3)[Man(a1-6)]Man(a1-6)[Man(a1-3)]Man
# Summary of the method: as §1
# [21] = target: Neu5Ac(a2-3)Gal(b1-3)GlcNAc(b1-3)Gal(b1-4)GlcNAc
# Summary of the method: as §1
# [22] = target: Neu5Ac(a2-3)Gal(b1-4)GlcNAc(b1-3)Gal(b1-4)GlcNAc(b1-3)Gal(b1-4)GlcNAc
# Summary of the method: as §1
# [23] = target: Neu5Ac(a2-3)Gal(b1-4)GlcNAc(b1-3)Gal(b1-4)[Fuc(a1-3)]GlcNAc
# Summary of the method: as §1
# [24] = target: Neu5Ac(a2-3)Gal(b1-4)[Fuc(a1-3)]GlcNAc(b1-3)GalNAc
# Summary of the method: as §1
# [25] = target: Neu5Ac(a2-6)Gal(b1-4)GlcNAc(b1-2)Man(a1-3)[Neu5Ac(a2-6)Gal(b1-4)GlcNAc(b1-2)Man(a1-6)]Man(b1-4)GlcNAc(b1-4)GlcNAc
# Summary of the method: as §1
# [26] = target: Neu5Ac(a2-6)Gal(b1-4)GlcNAc(b1-2)Man(a1-6)[GlcNAc(b1-2)Man(a1-3)]Man(b1-4)GlcNAc(b1-4)GlcNAc
# Summary of the method: as §1
# [27] = target: Neu5Ac(a2-6)Gal(b1-4)GlcNAc(b1-3)GalNAc
# Summary of the method: as §1
binder,measurement,setting,value
B1,glycan array binding signal (z-score),[1],0.671
same,glycan array binding signal (z-score),[2],7.5
same,glycan array binding signal (z-score),[3],4.64
same,glycan array binding signal (z-score),[4],-1.35
same,glycan array binding signal (z-score),[5],0.283
same,glycan array binding signal (z-score),[6],0.144
same,glycan array binding signal (z-score),[7],0.696
same,glycan array binding signal (z-score),Fuc(a1-4)GlcNAc,-0.82
same,glycan array binding signal (z-score),Gal(a1-3)Gal,-0.384
same,glycan array binding signal (z-score),[8],4.25
same,glycan array binding signal (z-score),[9],0.06
same,glycan array binding signal (z-score),[10],-0.921
same,glycan array binding signal (z-score),[11],-0.524
same,glycan array binding signal (z-score),[12],-1.27
same,glycan array binding signal (z-score),[13],-0.199
same,glycan array binding signal (z-score),[14],0.227
same,glycan array binding signal (z-score),[15],4.25
same,glycan array binding signal (z-score),[16],3.7
same,glycan array binding signal (z-score),[17],-0.834
same,glycan array binding signal (z-score),[18],2.96
same,glycan array binding signal (z-score),GlcNAc(b1-3)GalNAc,-0.715
same,glycan array binding signal (z-score),[19],-0.005
same,glycan array binding signal (z-score),[20],-1.11
same,glycan array binding signal (z-score),[21],-0.117
same,glycan array binding signal (z-score),[22],-1.17
same,glycan array binding signal (z-score),[23],0.473
same,glycan array binding signal (z-score),[24],4.53
same,glycan array binding signal (z-score),[25],0.39
same,glycan array binding signal (z-score),[26],-0.237
same,glycan array binding signal (z-score),[27],-0.21
